Entries with a potency or affinity are not part of this list. Results filed as inconclusive are left out. Active and inactive are the calls of the source. The rule behind the calls is not given here.

17 molecules from PubChem BioAssay AID602432 (Southern Research Specialized Biocontainment Screening …, 2012) can be followed below.

The nature of this assay: HepG2 cell cytotoxicity, cytotoxicity control, set 6 (AID 602432). As to conditions: series mostly up to 50 µM.
Consider `O=C(c1ccc(CNc2c(N3CCCC3)c(=O)c2=O)cc1)N1CCC(c2ccccc2)CC1`, for which the call was inactive.

With `O=C(CSc1nc2ccccc2c(=O)[nH]1)NC1CCOCC1`, the result was inactive.

As to `O=C(CSc1nc2c(c(=O)[nH]1)CN(Cc1ccccc1)CC2)NC1CCCCC1`, the molecule was called inactive.

As for `O=C(c1ccc(CNc2c(N3CCOCC3)c(=O)c2=O)cc1)N1CCN(c2ccccc2)CC1`, the molecule was classed as inactive.

In the case of `O=C(CSc1nc2ccccc2c(=O)[nH]1)NC1CCCCC1`, the result was inactive.

For `CC(C)CCNC(=O)CSc1nc2c(c(=O)[nH]1)CCCCC2`, the call was inactive.

As to `CC(C)CCNC(=O)CSc1nc2c(c(=O)[nH]1)CCCC2`, the outcome was inactive.

Consider `COC(=O)C(Cc1ccccc1)NC(=O)CSc1nc2ccccc2c(=O)[nH]1` (configuration not stated), for which the call was inactive.

`COc1ccc(NC(=O)NCc2ccc(C(=O)N3CCC(c4ccccc4)CC3)cc2)cc1`: the molecule was called inactive.

Turning to `CC(C)CCNC(=O)CSc1nc2ccccc2c(=O)[nH]1`, the call was inactive.

As to `CC1CCCN(c2c(NCc3ccc(C(=O)N4CC=C(c5ccccc5)CC4)cc3)c(=O)c2=O)C1` (configuration not stated), the call was inactive.

As for `O=C(CSc1nc2c(c(=O)[nH]1)CCC2)NC1CCCCC1`, the result was inactive.

Turning to `O=C(CSc1nc2c(c(=O)[nH]1)CCCC2)NC1CCCCC1`, the outcome was inactive.

With `O=C(c1ccc(CNc2c(N3CCCC3)c(=O)c2=O)cc1)N1CCN(c2ccccc2)CC1`, the call was inactive.

As for `O=C(c1ccc(CNc2c(N3CCOCC3)c(=O)c2=O)cc1)N1CCC(c2ccccc2)CC1`, the call was inactive.

As for `O=C(NCc1ccc(C(=O)N2CCN(c3ccccc3)CC2)cc1)NC1CCCCC1`, the molecule was classed as inactive.

Regarding `COCCNC(=O)CSc1nc2ccccc2c(=O)[nH]1`, the molecule was classed as inactive.
